Measured values published in the OligoGym collection.

Target: CYP2E1
Experiment: pooled miR-30 sensor sort-seq; sequence = guide strand
Settings: shRNA
Further: reference of the scale not given here.

| Sequence | sensor-assay potency score (higher = more potent) |
| --- | --- |
| ATCATTGTAGTCAAAATGCTTG | -1.07 |
| TCACTGTACTTGAACTTTCCAT | -0.768 |
| TGTCATACAAAACAGAGTCCAG | -0.481 |
| TATTCTTCAATTCCAACTGGAA | -0.685 |
| TTGGGGATGAGGTATCCTCTGA | -0.671 |
| TTTTTTATGACTTTTCTGTGGC | 0.343 |
| TTCATGGAGCTTCTCTTCGATC | -1.27 |
| ATAGTCACTGTACTTGAACTTT | -0.806 |
| TAGTCACTGTACTTGAACTTTC | -0.787 |
| ATATTCTTCAATTCCAACTGGA | 0.347 |
| TAAACTTTTCTGGATCAGGAAA | -1.37 |
| TAGAAACTTCTCATCATTGTAG | 1.11 |
| TACAGCGTGAACACCGGCCCGA | -0.641 |
| TTGGTTGTCATACAAAACAGAG | -1.2 |
| ATGTAGGGCATCTCTTGCCTAT | -1.01 |
| TTGTAGTCAAAATGCTTGCGGA | -0.87 |
| TTGAAATAGTCACTGTACTTGA | -0.183 |
| TTAAACAAATACATCAGCCTTA | 0.593 |

Target: CYP4A11
Experiment: as above
Settings: shRNA

| Sequence | sensor-assay potency score (higher = more potent) |
| --- | --- |
| TAGCTCCTGGTCCTGTTGGAGC | -1.31 |
| AACACAAGTCGTGCAATGGGGA | -1.18 |
| TGTGCAGGTAGAGCTGAACTGC | -1.37 |
| TTTCTGAATCCGTTGTAGCTCC | -0.368 |
| TAGATGGTGTCATTCTGGTGAA | -0.837 |
| TTTGAGCAGCCACTGCCTGTGC | -0.428 |
| AAAGGGTCAAACACCTCTGGGT | -0.324 |

Target: CYP4A22
Experiment: as above
Settings: shRNA

| Sequence | sensor-assay potency score (higher = more potent) |
| --- | --- |
| TTGGGTTGTGGTGAAGGCCATA | -1 |
| TAGAGGATCCAGGAGATCCCAC | -1.33 |
| TAGGATCCATGGGATTTCGGGT | -1.1 |
| ATTTCAACACAAGTCGTGCCAT | -0.11 |
| TAGCTCCTGGTCGTGTTGGAAC | -1.63 |
| TGGTCGTGTTGGAACTCCTGGA | -0.8 |
| TGTCTGACAAGATGCTCCCATT | -1.67 |
| TTGTAGCTCCTGGTCGTGTTGG | -0.703 |
| TTGGGAATGTCTTCACCCGTTC | -0.893 |
| TGGCCCTCAAACATGAACGTGT | -0.767 |
| TTCATGGCAAATTGTTTCCCGA | -0.959 |
| TATGCAGGTAGAGCTGAGCTGC | -1.03 |
| TTGGATCACTTGGTCTGTGTGC | -0.603 |
| TTGTCTGACAAGATGCTCCCAT | 0.46 |
| AAACATGAACGTGTCCACCTCA | -0.12 |
